Laboratory results from PubChem BioAssay.
Values without a mark were called inactive. For some assays here: Measured potencies and affinities stand elsewhere. Calls of active or inactive are those of the source. Unless noted, the rule behind the calls is not given here.

How the values were obtained:
[1] = antimalarial activity against Dd2 strain (AID 2302;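 active = growth inhibition above 50% at the single 2 µM test dose, taken to imply half-maximal potency below 2 µM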;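 note: 0% = DMSO untreated growth and 100% = chloroquine plus artemisinin killed control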); details: P. falciparum Dd2 in RBCs, LDH growth readout, 72 h; at 2 µM; hits give high values
[2] = HepG2 cytotoxicity, primary screen, cytotoxicity control for P. falciparum antimalarial project, cell-based, ATP luminescence (AID 2303;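 active = inhibition above 50%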;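 note: 0% = DMSO wells and 100% = digitonin-killed cells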); details: HepG2 viability, 24-48 h, at 10 µM, hits give high values
[3] = target: L-lactate dehydrogenase (Plasmodium falciparum (isolate CDC / Honduras)) (UniProt Q27743); experiment: PfLDH activity inhibition – cell lysate, 3D7 strain, counter-screen for P. falciparum growth inhibition project (AID 2304);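 note: 0% = vehicle and 100% = reference inhibitor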; details: P. falciparum 3D7 crude extract, LDH APAD/NBT absorbance; at 2 µM; hits give high values
[4] = inhibition of 3D7 malaria parasite growth – strain 3D7 (AID 2306);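 note: 0% = DMSO wells and 100% = chloroquine plus artemisinin control wells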; details: P. falciparum 3D7 erythrocytic growth, LDH absorbance, 72 h; at 2 µM; hits give high values
[5] = target: Calcium-dependent protein kinase 1 (Plasmodium falciparum (isolate 3D7)) (UniProt P62344); experiment: PfCDPK1 kinase inhibitors, biochemical, TCAMS library (AID 1159585; cut-off not given, nearly all actives have IC50 up to about 0.98 µM;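 note: inhibitors leave more ATP so luminescence rises with inhibition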); details: recombinant PfCDPK1, Kinase-Glo ATP depletion luminescence
[6] = target: Plasmodium falciparum protein kinase 6 (PK6, PF3D7_1337100) (UniProt Q8IDW1); experiment: PfPK6 kinase inhibitors, biochemical, TCAMS library (AID 1159586); details: recombinant PfPK6, Kinase-Glo ATP depletion luminescence
[7] = target: Protein kinase 7 (PK7), Plasmodium falciparum 3D7 (PF3D7_0213400) (UniProt Q7YTF7); experiment: inhibition of Plasmodium PK7 catalytic activity – biochemical, TCAMS antimalarial set, Kinase-Glo luminescence (AID 1159587); details: recombinant PfPK7, Kinase-Glo ATP depletion luminescence
[8] = target: Calcium-dependent protein kinase 4 (Plasmodium falciparum (isolate 3D7)) (UniProt Q8IBS5); experiment: PfCDPK4 kinase inhibitors, biochemical, TCAMS library (AID 1159588; cut-off not given, nearly all actives have IC50 up to about 0.91 µM); details: recombinant PfCDPK4, Kinase-Glo ATP depletion luminescence
Calcium-dependent protein kinase 4 (Plasmodium falciparum (isolate 3D7)), sequence (Q8IBS5 whole entry, looked up): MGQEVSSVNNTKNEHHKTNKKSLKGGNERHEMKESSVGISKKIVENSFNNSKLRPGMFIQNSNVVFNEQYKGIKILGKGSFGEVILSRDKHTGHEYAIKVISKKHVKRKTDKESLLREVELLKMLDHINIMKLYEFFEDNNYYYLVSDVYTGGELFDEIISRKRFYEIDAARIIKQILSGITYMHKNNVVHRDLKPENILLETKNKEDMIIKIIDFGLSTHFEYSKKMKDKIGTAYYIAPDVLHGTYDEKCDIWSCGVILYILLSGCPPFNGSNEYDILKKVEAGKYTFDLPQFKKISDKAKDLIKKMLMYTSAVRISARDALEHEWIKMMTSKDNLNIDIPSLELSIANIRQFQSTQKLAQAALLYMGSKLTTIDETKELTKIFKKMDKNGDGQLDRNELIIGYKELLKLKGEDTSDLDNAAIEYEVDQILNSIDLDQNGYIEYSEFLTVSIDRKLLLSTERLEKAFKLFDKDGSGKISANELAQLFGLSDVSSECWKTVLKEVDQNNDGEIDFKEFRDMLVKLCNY

Protein kinase 7 (PK7), Plasmodium falciparum 3D7 (PF3D7_0213400), sequence (Q7YTF7 1-343): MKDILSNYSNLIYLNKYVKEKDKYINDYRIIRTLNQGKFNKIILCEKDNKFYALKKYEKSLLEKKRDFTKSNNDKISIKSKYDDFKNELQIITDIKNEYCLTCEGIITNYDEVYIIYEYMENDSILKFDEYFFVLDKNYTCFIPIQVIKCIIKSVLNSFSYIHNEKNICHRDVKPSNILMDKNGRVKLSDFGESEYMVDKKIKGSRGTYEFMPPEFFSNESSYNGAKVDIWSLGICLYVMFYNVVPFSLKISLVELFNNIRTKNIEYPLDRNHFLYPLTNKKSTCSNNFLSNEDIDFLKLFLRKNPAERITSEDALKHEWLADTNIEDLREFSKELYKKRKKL
Plasmodium falciparum protein kinase 6 (PK6, PF3D7_1337100), sequence (Q8IDW1 1-305): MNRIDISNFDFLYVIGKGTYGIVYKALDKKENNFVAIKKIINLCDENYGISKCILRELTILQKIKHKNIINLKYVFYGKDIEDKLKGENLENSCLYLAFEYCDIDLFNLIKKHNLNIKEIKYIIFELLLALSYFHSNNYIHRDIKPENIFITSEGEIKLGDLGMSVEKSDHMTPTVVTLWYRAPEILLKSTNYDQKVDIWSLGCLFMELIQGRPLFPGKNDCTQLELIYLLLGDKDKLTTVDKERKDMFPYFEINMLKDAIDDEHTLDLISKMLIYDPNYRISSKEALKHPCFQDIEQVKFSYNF
Calcium-dependent protein kinase 1 (Plasmodium falciparum (isolate 3D7)), sequence (P62344 whole entry, looked up): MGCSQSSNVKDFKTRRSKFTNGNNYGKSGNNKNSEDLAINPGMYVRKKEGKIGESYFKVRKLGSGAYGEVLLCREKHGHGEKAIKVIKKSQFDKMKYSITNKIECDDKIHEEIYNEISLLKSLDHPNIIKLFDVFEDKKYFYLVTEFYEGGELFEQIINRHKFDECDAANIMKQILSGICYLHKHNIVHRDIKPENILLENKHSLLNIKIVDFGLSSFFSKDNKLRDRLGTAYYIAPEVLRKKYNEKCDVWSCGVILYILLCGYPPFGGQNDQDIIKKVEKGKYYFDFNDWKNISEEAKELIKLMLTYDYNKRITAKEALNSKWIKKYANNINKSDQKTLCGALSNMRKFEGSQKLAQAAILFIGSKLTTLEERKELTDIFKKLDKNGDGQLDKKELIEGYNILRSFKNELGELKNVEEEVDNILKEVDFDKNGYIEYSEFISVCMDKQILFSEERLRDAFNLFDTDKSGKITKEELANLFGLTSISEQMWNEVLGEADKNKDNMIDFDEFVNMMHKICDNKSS
L-lactate dehydrogenase (Plasmodium falciparum (isolate CDC / Honduras)), sequence (Q27743 whole entry, looked up): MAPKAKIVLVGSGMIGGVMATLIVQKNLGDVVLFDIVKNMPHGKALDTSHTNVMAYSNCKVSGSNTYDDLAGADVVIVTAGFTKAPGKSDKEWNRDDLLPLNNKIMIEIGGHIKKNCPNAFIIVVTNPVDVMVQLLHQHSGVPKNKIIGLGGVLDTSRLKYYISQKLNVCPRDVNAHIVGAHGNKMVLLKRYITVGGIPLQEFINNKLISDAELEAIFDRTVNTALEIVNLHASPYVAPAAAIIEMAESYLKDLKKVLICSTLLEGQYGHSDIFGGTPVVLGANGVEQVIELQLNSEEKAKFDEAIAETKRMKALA

Row | SMILES | growth inhibition [1] | inhibition [2] | inhibition [3] [%] | growth inhibition [4] | outcome [5] | outcome [6] | outcome [7] | outcome [8]
1 | COCCNCc1cccc(-c2cc3nccc(Nc4ccc(Oc5ccccc5)cc4)c3cc2Cl)c1 | 99% (active) | -8% | 1 | 99% (active) | inactive | inactive | inactive | inactive
2 | O=C(NOCCCCOc1ccc(Cl)c(Cl)c1)c1ccccc1 | 1% | 2% | 3 | 98% (active) | inactive | inactive | inactive | inactive
3 | O=C(/C=C/c1ccc(Cl)c(Cl)c1)NCCCCCN1CCC(NC(=O)c2ccc3ccccc3c2)CC1 | 20% | 8% | -2 | 87% (active) | inactive | inactive | inactive | inactive
4 | Cc1cccc2[nH]c(-c3cccc(-c4cccc(NC(=O)CNc5ccc(C(N)=O)cc5)c4)c3)nc12 | 56% (active) | 15% | 6 | 100% (active) | inactive | inactive | inactive | inactive
5 | CCCCCCN1CCCN(Cc2ccc(C(=O)Nc3ccc(Cl)cc3)cc2)CC1 | 54% (active) | 50% (active) | 3 | 89% (active) | inactive | inactive | inactive | inactive
6 | O=C(Cc1ccc(Cl)cc1)NC1CCN(c2ccnc3cc(Cl)ccc23)C1 (stereo not given) | 99% (active) | 13% | -3 | 82% (active) | inactive | inactive | inactive | inactive
7 | CN1CCN(c2cc(-c3ccncc3)nc(-c3cccnc3)n2)CC1 | 98% (active) | 13% | 3 | 101% (active) | inactive | inactive | inactive | inactive
8 | N#Cc1cccc(-c2cnc(N)c(-c3nc4ccc(S(N)(=O)=O)cc4[nH]3)c2)c1 | 99% (active) | 16% | -5 | 100% (active) | inactive | inactive | inactive | inactive
9 | O=C(Nc1ccc(Br)c(C(F)(F)F)c1)c1cccc([N+](=O)[O-])c1 | 3% | 24% | -7 | 94% (active) | inactive | inactive | inactive | inactive
10 | Cc1ccc(O)cc1Nc1c(C(N)=O)cnc2ccc(-c3cncs3)cc12 | 99% (active) | 21% | 3 | 100% (active) | inactive | inactive | inactive | inactive
11 | CC(C)COc1ccc(Cl)cc1Cc1nc(-c2nc3ccc(CN4CCCC4)cc3[nH]2)co1 | 66% (active) | 50% (active) | -1 | 101% (active) | inactive | inactive | inactive | inactive
12 | CCCCN(CCCC)CCCCNc1c2ccccc2nc2ccccc12 | 100% (active) | 36% | 0 | 100% (active) | inactive | inactive | inactive | inactive
13 | Cc1cc(N[C@@H](CC(C)C)C(=O)NCCc2ccccc2)nc(NCc2ccccc2C)n1 | 74% (active) | 17% | 0 | 93% (active) | inactive | inactive | inactive | inactive
14 | Cc1ccc(NC(=O)Nc2cccc(Cl)c2)cc1-c1ccc(C(=O)Nc2ccncc2)cc1 | 49% | 67% (active) | -1 | 97% (active) | inactive | inactive | inactive | inactive
15 | CC(C)(C)c1ccc(-c2cc3c(ccc4nc(N)nc(N)c43)[nH]2)cc1 | 100% (active) | 100% (active) | 5 | 101% (active) | inactive | inactive | inactive | inactive
16 | Cc1cc(Nc2ccncc2)n2nc(C)c(-c3ccccc3Cl)c2n1 | 93% (active) | 2% | 4 | 99% (active) | inactive | inactive | inactive | inactive
17 | COc1cc(NC(=O)N2CCOC(CCN3CCC4(CCc5ccccc54)CC3)(c3ccc(Cl)c(Cl)c3)C2)cc(OC)c1OC (stereo not given) | 67% (active) | 17% | -4 | 94% (active) | inactive | inactive | inactive | inactive
18 | CCN(CC)CCN(Cc1ccc(-c2ccc(C(F)(F)F)cc2)cc1)C(=O)Cn1c(CCc2cc(F)cc(F)c2F)nc(=O)c2ccccc21 | 77% (active) | 36% | 1 | 101% (active) | inactive | inactive | inactive | inactive
19 | Cc1cccc2[nH]c(-c3ccc(-c4ccc(NC(=O)C(=O)c5cccn5C)cc4)cc3)nc12 | 15% | 40% | 8 | 95% (active) | inactive | inactive | inactive | inactive
20 | NC(=O)c1cccc(C(=O)Nc2ccc(-c3cccc(-c4nc5ccc(F)cc5[nH]4)c3)cc2)c1 | 5% | 45% | -5 | 94% (active) | inactive | inactive | inactive | inactive

Row | SMILES | growth inhibition [1] | inhibition [2] | inhibition [3] [%] | growth inhibition [4] | outcome [5] | outcome [6] | outcome [7] | outcome [8]
21 | CN1CCCN(Cc2ccc(-c3ccc(NC(=O)c4cccc(C#N)c4)cc3)cc2)CC1 | 67% (active) | 46% | -8 | 97% (active) | inactive | inactive | inactive | inactive
22 | CC(C)N1CCN(C(=O)c2ccc(CN(C)CCCN3CCN(c4cccc(Cl)c4Cl)CC3)s2)CC1 | 35% | 74% (active) | 3 | 94% (active) | inactive | inactive | inactive | inactive
23 | Cc1nc2ccc3nc(NC(=O)c4ccno4)sc3c2s1 | 97% (active) | 6% | 1 | 99% (active) | inactive | inactive | inactive | inactive
24 | Cc1cc(N[C@@H](Cc2ccccc2)C(=O)NCCOc2ccccc2)nc(NCCc2ccccc2)n1 | 68% (active) | 12% | -1 | 101% (active) | inactive | inactive | inactive | inactive
25 | CCCOc1ccccc1C(=O)Nc1nonc1-c1ccc(OCC)c(OCC)c1 | 89% (active) | 46% | -4 | 99% (active) | inactive | inactive | inactive | inactive
26 | NCC1CCCN1Cc1ccc(-c2ccc(-c3nc4ccc(F)cc4[nH]3)cc2)cc1 (stereo not given) | 100% (active) | 31% | -3 | 102% (active) | inactive | inactive | inactive | inactive
27 | O=C(Nc1ccc2c(c1)CCC2)c1ccc(N2CCN(c3ccncc3)CC2)cc1 | 75% (active) | 72% (active) | 4 | 101% (active) | inactive | inactive | inactive | inactive
28 | COc1cc(Cc2cnc(N)nc2N)cc(OCCCCC2SC(=O)NC2=O)c1OC (stereo not given) | 0% | -9% | 7 | 94% (active) | inactive | inactive | inactive | inactive
29 | CCc1cn2c3c(cc(C(=O)N[C@@H](Cc4cc(F)cc(F)c4)[C@H](O)CNC4CCOCC4)cc13)N(C)S(=O)(=O)CC2 | 98% (active) | 1% | -7 | 98% (active) | inactive | inactive | inactive | inactive
30 | CCC(C)(C)C1CCc2[nH]c3ccccc3c(=O)c2C1 (stereo not given) | 96% (active) | 16% | -4 | 97% (active) | inactive | inactive | inactive | inactive
31 | O=C(Nc1ccc(C(F)(F)F)cc1)NC1CCN(CCCCCNC(=O)[C@@H]2C[C@H]2c2ccc(Cl)c(Cl)c2)CC1 | 45% | 41% | -7 | 101% (active) | inactive | inactive | inactive | inactive
32 | Cc1cc(F)ccc1-c1nc(NCCCNCCc2ccccc2)nc2c1ccc(=O)n2-c1c(F)cccc1F | 100% (active) | 36% | -6 | 100% (active) | inactive | inactive | inactive | inactive
33 | c1ccc2oc(-c3cc4ccncc4cc3OC3CCNCC3)cc2c1 | 96% (active) | 11% | -3 | 100% (active) | inactive | inactive | inactive | inactive
34 | O=S(=O)(NC1CCCCN(Cc2ccccc2O)C1)c1ccc(C(F)(F)F)cc1 (stereo not given) | 39% | 1% | 7 | 84% (active) | inactive | inactive | inactive | inactive
35 | COc1ccc(-c2cccc(NC(=O)c3ccc(C#N)cc3)c2)cc1CN(C)CCN(C)C | 18% | 14% | 3 | 90% (active) | inactive | inactive | inactive | inactive
36 | Clc1ccc2c(NCc3ccc4c(c3)OCO4)ccnc2c1 | 97% (active) | 6% | 1 | 101% (active) | inactive | inactive | inactive | inactive
37 | COc1ccc2nccc([C@@H](O)CN3CCC(NCc4ccc5cccc(O)c5n4)CC3)c2n1 | 13% | 8% | 2 | 94% (active) | inactive | inactive | inactive | inactive
38 | COC(=O)c1ccc(Nc2nccc(Nc3ccc(Oc4ccccc4)cc3)n2)cc1 | 15% | -10% | 7 | 93% (active) | inactive | inactive | inactive | inactive
39 | COc1cc(Cc2cnc(N)nc2N)ccc1OCc1ccc(-c2csnn2)cc1 | -2% | 33% | -4 | 97% (active) | inactive | inactive | inactive | inactive
40 | OC(CNCc1ccccc1OCc1ccccc1)c1cc(C(F)(F)F)cc(C(F)(F)F)c1 (stereo not given) | 99% (active) | 3% | 3 | 100% (active) | inactive | inactive | inactive | inactive
